The supplement of paper PMC8047044

These compounds were tested on Neuro-2a (assay: neurite formation score, plate-normalized to DMSO control mean 5.04 (score (0-8 scale)); higher = more or longer neurites). Conditions: 1 µM.
Protocol: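 Neuro-2a mouse neuroblastoma cells in PLL-coated 96-well plates were pre-treated for 1 h in DMEM(+) with each kinase inhibitor at 1 µM, then switched to serum-free DMEM(-) with inhibitor to induce neurite outgrowth and fixed about 2-3 h later. Three blinded observers scored neurite formation from 0 (no neurites) to 8 (long neurites on almost all cells).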
Compound `CNC(=O)c1ccccc1Sc1ccc2c(/C=C/c3ccccn3)n[nH]c2c1` has a neurite formation score of 3.57.
`Cc1cc(Nc2cc(N3CCN(C)CC3)nc(/C=C/c3ccccc3)n2)n[nH]1` [ENMD-2076 L-(+)-Tartaric acid] showed a neurite formation score of 3.8.
In the case of `CC(C)(C#N)c1ccc(N2C(=O)OCc3cnc4ccc(-c5cnc6ccccc6c5)cc4c32)cc1`, the neurite formation score is reported as 3.63.
`CNC(=O)c1cc(Oc2ccc(NC(=O)Nc3cc(C(C)(C)C)nn3-c3ccc4ncccc4c3)c(F)c2)ccn1` [DCC-2036 (Rebastinib)] was tested, and the neurite formation score was 1.29.
`CN1C/C=C/CCOc2cccc(c2)-c2ccnc(n2)Nc2cccc(c2)C1` gave a neurite formation score of 2.8.
Work on `COc1cc(-c2cc(-c3ccc(N4CCNCC4)cc3)cnc2C)cc(OC)c1OC` yielded a neurite formation score of 4.47.
With `COc1cc(Nc2ncc3c(n2)-c2ccc(Cl)cc2C(c2c(F)cccc2OC)=NC3)ccc1C(=O)O` [MLN8237 (Alisertib)] the neurite formation score was 4.36.
With `CN1CCN(S(=O)(=O)c2ccc(-c3cnc(N)c(C(=O)Nc4cccnc4)n3)cc2)CC1` the neurite formation score was 2.88.
Work on `O=C1NC(=O)/C(=C/c2cccc(C(F)(F)F)c2)S1` yielded a neurite formation score of 4.36.
With `CN1CCN(c2ccc3nc(-c4c(N)c5c(F)cccc5[nH]c4=O)[nH]c3c2)CC1` [Dovitinib Dilactic acid] the neurite formation score was 4.96.
`CN1CCN(c2ccc(OC(F)(F)F)c(Nc3ncc4c(n3)-c3c(c(C(N)=O)nn3CCO)CC4)c2)CC1` was tested, and the neurite formation score was 4.88.
Work on `Cc1ccc(-n2nc(C(C)(C)C)cc2NC(=O)Nc2ccc(OCCN3CCOCC3)c3ccccc23)cc1` [BIRB 796 (Doramapimod)] yielded a neurite formation score of 4.57.
`COc1cc2c(N3CCN(C(=O)Nc4ccc(OC(C)C)cc4)CC3)ncnc2cc1OCCCN1CCCCC1` [Tandutinib (MLN518)] was tested, and the neurite formation score was 5.29.
`COc1nccc(-c2c(-c3ccc(F)cc3)ncn2C2CCC(O)CC2)n1` (stereo not given) was tested, and the neurite formation score was 5.36.
With `CC1=C(C(=O)Nc2cc3cn[nH]c3cc2F)C(c2ccc(C(F)(F)F)cc2)CC(=O)N1` (stereo not given) the neurite formation score was 0.236.
`Cc1c(NC(=O)OC[C@@H]2COCCN2)cn2ncnc(Nc3ccc4c(cnn4Cc4cccc(F)c4)c3)c12` was tested, and the neurite formation score was 2.91.
In the case of `CCc1cc(Nc2nccc(-c3c(-c4ccc(OC)c(C(=O)Nc5c(F)cccc5F)c4)nc4ccccn34)n2)c(OC)cc1N1CCC(N2CCN(S(C)(=O)=O)CC2)CC1`, the neurite formation score is reported as 4.91.
`CCN1C(=CC(C)=O)Sc2ccc(OC)cc21` showed a neurite formation score of 4.96.
With `COc1cc(Nc2c(C#N)cnc3cc(OCCCN4CCN(C)CC4)c(OC)cc23)c(Cl)cc1Cl` [Bosutinib (SKI-606)] the neurite formation score was 4.57.
`C[C@@H](Oc1cc(-c2cnn(C3CCNCC3)c2)cnc1N)c1c(Cl)ccc(F)c1Cl` [(R)-Crizotinib] showed a neurite formation score of 4.91.
`Cn1cc(-c2ccc3nnc(Sc4ccc5ncccc5c4)n3n2)cn1` was tested, and the neurite formation score was 4.24.
Compound `Nc1ncnc2c1c(-c1cnc3[nH]ccc3c1)nn2C1CCCC1` has a neurite formation score of 3.21.
`O=C(NCc1cccc(O)c1)Nc1nc(-c2ccncc2)cs1` was tested, and the neurite formation score was 5.02.
With `C=CC(=O)Nc1cccc(Oc2nc(Nc3ccc(N4CCN(C)CC4)cc3)ncc2Cl)c1` the neurite formation score was 5.96.
Work on `CNC(=O)c1cc(Oc2ccc(NC(=O)Nc3ccc(Cl)c(C(F)(F)F)c3)cc2)ccn1` [Sorafenib] yielded a neurite formation score of 4.24.
`Cc1ccc(NC(=O)c2ccc(CN3CCN(C)CC3)cc2)cc1Nc1nc(-c2cccnc2)cs1` [Masitinib (AB1010)] gave a neurite formation score of 4.24.
`COc1ccc(S(=O)(=O)N(CCO)c2ccccc2CN(C)C/C=C/c2ccc(Cl)cc2)cc1` [KN-93 Phosphate] showed a neurite formation score of 4.21.
For `CNC(=O)c1cc(COc2nnc(Nc3ccc(Cl)cc3)c3ccoc23)ccn1` [Telatinib (BAY 57-9352)], the neurite formation score was 4.96.
`CC(C)[C@H](CO)Nc1nc(Nc2cccc(Cl)c2)c2ncn(C(C)C)c2n1` [Purvalanol A] was tested, and the neurite formation score was 3.54.
In the case of `CCn1c(-c2nonc2N)nc2c(C#CC(C)(C)O)ncc(OC[C@H]3CCCNC3)c21`, the neurite formation score is reported as 4.02.
For `Cn1cc(-c2ccc3c(c2)CCN3C(=O)Cc2cccc(C(F)(F)F)c2)c2c(N)ncnc21`, the neurite formation score was 4.36.
Work on `CC(C)CCN1c2nc(Nc3cc(F)c(O)c(F)c3)ncc2N(C)C(=O)C1C` (stereo not given) yielded a neurite formation score of 4.21.
`CC(C)(O)CC(=O)NCCn1ccc2ncnc(Nc3ccc(Oc4cccc(C(F)(F)F)c4)c(Cl)c3)c21` showed a neurite formation score of 5.14.
With `COc1cc(C(=O)NC2CCN(C)CC2)c(F)cc1Nc1ncc2c(n1)N(C1CCCC1)CC(F)(F)C(=O)N2C` the neurite formation score was 5.54.
`Cc1cc(N2CCOCC2)cc2[nH]c(-c3c(NC[C@@H](O)c4cccc(Cl)c4)cc[nH]c3=O)nc12` was tested, and the neurite formation score was 3.57.
Compound `CNC(=O)c1cc(Oc2ccc(NC(=O)c3cccc(C(F)(F)F)c3)cc2)ccn1` has a neurite formation score of 3.57.
`CC(C)(C)n1nc(-c2ccc(Cl)cc2)c2c(N)ncnc21` was tested, and the neurite formation score was 4.24.
`CCCCCCCCCCCCCC(=O)OC[C@H](CO)OC(=O)CCCCCCCCCCCCC` [1,2-Dimyristoyl-sn-glycerol] gave a neurite formation score of 4.88.
Compound `COc1ccc(-c2ccc3c(N4CCOCC4)nc(N4C[C@@H](C)O[C@@H](C)C4)nc3n2)cc1CO` has a neurite formation score of 4.36.
`NC(=S)N/N=C/c1ncccc1N` [Triapine] gave a neurite formation score of 4.88.
